Assay [1] is described as follows: AP1 Signaling Pathway (AID 357). Further: on the % scale 0 is the no-effect control and ±100 the full control effect. The following applies: ME-180 AP-1-bla reporter, EGF-induced, beta-lactamase ratio, 5 h. The procedure, abridged: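 AP-1-bla ME-180 cells with beta-lactamase reporter under AP-1 response element, stimulated with EC50 EGF; compounds titrated, 5 hours at 37 degrees Celsius. CCF4 read at 460/530 nm ratio; positive and negative modulators judged by AC50.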

The target of assay [2] is Cytochrome P450 1A2 (Homo sapiens) (UniProt P05177). The assay can be described thus: p450-cyp1a2 (AID 410; calls by dose curve; further: potency means the concentration at half of the fitted maximal effect;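 on activity change, negative = inhibition: -100% = full effect of reference inhibitor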). The note with it: recombinant CYP1A2, luciferin-ME demethylation, luminescence; series mostly up to 25.6 µM. The procedure, abridged: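 Luminescent demethylation readout: Luciferin-ME (100uM, equal to Km) turned over by 20nM CYP1A2 for 60 min at room temperature after NADPH regeneration addition, following 10 min compound preincubation. Normalization used 57 uM furafylline as full inhibition.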
Sequence of Cytochrome P450 1A2 (Homo sapiens) (P05177 whole entry, looked up): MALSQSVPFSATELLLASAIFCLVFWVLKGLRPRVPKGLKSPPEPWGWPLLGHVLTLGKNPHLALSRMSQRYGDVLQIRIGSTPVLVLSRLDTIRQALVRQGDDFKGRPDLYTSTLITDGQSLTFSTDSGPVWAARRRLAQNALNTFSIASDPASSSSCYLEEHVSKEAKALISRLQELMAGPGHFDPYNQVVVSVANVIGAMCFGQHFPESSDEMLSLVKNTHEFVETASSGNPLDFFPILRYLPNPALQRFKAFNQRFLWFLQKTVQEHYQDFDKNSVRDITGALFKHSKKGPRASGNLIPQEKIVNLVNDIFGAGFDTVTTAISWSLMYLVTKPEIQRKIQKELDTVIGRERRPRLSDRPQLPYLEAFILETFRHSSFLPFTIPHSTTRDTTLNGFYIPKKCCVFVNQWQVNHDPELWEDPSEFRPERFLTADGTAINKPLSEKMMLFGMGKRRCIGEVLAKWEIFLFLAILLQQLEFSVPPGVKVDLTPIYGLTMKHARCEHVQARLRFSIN

Assay [3] can be described thus: NFAT Signaling Pathway (AID 444).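 Further: carbachol stimulus at about its EC50 of 1 µM final; on the % scale 0 is the no-effect control and ±100 the full control effect.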 The note with it: Jurkat NFAT-bla M1, carbachol, beta-lactamase ratio, 5 h. The essentials:
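Jurkat cells with NFAT-driven β-lactamase reporter and co-expressed M1 receptor, stimulated with carbachol (final 1 uM, ~EC50), compound titration, 5 h at 37 °C. CCF4 loaded 1 h at RT; 460/530 nm ratio gave %activity and AC50.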

The target of assay [4] is Glucocorticoid receptor (Homo sapiens) (UniProt P04150). In words: GR-GFP Redistribution (AID 450;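 active means compounds whose dose series gives a full or clear partial fitted curve of increased nuclear translocation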; further: potency means the concentration at half of the fitted maximal effect). The following applies: U2OS GR-GFP nuclear translocation, laser cytometry, 2 h.
Sequence of Glucocorticoid receptor (Homo sapiens) (P04150 whole entry, looked up): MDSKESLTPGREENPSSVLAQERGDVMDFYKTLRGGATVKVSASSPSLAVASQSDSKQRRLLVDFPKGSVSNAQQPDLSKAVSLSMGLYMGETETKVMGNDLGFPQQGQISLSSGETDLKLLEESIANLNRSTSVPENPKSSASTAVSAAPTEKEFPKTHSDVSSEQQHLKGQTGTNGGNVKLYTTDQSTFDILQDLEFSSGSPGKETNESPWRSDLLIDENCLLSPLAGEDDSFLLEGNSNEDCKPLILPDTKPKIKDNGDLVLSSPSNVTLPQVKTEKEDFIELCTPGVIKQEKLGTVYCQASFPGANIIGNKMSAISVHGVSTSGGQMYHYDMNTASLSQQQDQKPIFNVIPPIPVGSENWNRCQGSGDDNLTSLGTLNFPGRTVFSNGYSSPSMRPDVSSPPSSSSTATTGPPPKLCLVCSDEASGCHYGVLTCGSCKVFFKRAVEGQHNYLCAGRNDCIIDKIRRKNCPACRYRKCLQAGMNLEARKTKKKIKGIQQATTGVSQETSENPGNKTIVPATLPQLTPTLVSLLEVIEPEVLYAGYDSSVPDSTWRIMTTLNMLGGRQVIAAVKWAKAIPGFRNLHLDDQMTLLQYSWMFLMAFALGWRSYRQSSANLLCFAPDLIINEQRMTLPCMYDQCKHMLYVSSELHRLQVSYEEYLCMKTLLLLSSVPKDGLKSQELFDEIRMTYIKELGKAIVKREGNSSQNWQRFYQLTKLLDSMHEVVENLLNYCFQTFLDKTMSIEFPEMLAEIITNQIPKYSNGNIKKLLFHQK
Assay [5] shares this target. In words: GR-EFC Redistribution (AID 451; calls by dose curve; further: potency means the concentration at half of the fitted maximal effect). The note with it: CHO-K1 GR-EFC translocation, beta-gal luminescence, 2 h. The procedure, abridged:
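CHO-K1 cells expressing nuclear EA and GR-ED fragments of b-gal; compounds titrated up to 46 uM final, 2 h at 37 C. GR nuclear translocation read as complemented b-gal luminescence after 1 h RT detection.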

The target of assay [6] is Mitogen-activated protein kinase 10 (Mus musculus) (UniProt Q61831). The assay can be described thus: JNK3 AlphaScreen Assay (AID 530).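 Further: kinase came from lysate of stimulated human HepG2 cells; signal reports phosphorylation of biotinylated GST-cJun 1-79 at Ser73 with 10 µM ATP; on the % scale 0 is the no-effect control and ±100 the full control effect.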 The note with it: JNK3 lysate, c-Jun phosphorylation; series mostly up to 25.6 µM. The essentials: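 Activity was read by AlphaScreen after JNK3-containing HepG2 lysate (cytokine pre-activated) phosphorylated biotinylated GST-cJun with 10 uM ATP at room temperature. Phospho-Ser73 cJun antibody with Protein-A acceptor beads provided detection.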

Assay [7] is described as follows: Stat Signaling Pathway (AID 446).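 Further: ME-180 cervical cancer cells given 40 pM IL-6 alongside compound; SIE-controlled beta-lactamase reporter measured as 460/530 nm FRET emission ratio; on the % scale 0 is the no-effect control and ±100 the full control effect.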 The following applies: ME-180 (cervical carcinoma) SIE beta-lactamase reporter, IL-6 stimulated, 5 h. The procedure, abridged: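 Compound effects on IL-6-induced STAT reporter activity were measured in ME-180 cells. After overnight culture, cells were co-treated with 40 pM IL-6 for 5 hrs before beta-lactamase substrate loading at room temperature.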

Molecules are shown by their SMILES. Values joined by “and” are separate entries in the source; they are usually repeats but may differ in a detail not shown here. Equal entries are not always repeated. Values without a mark were called inactive. Results filed as inconclusive are left out. Active and inactive are the calls of the source. Unless noted, the call rests on the fitted dose curve; in most records, active means well fitted curve in either direction with a large enough effect (not every such curve was filed as active); inconclusive means small, poorly fitted or top-dose-only effect, or another doubt; inactive means flat fitted curve, though single readings scatter.

In the case of `COc1c2occc2c(OC)c2c(=O)cc(C)oc12`, the activity change, negative = inhibition in assay [1] (at 17.2 µM (top of the series)) is 4.61% and -2.27%; in assay [3] (at 17.2 µM (top of the series)), 4.03% and 8.21%. The results for the Potency in assay [2], in assay [4] and in assay [5] were 20 nM (active), more than 20.6 µM and more than 20.6 µM, respectively. The outcome in assay [6] was inactive.
In the case of `C[C@H](O)C(=O)Nc1c(I)c(C(=O)NC(CO)CO)c(I)c(C(=O)NC(CO)CO)c1I`, the activity change, negative = inhibition in assay [1] (at 17.2 µM (top of the series)) was 11.2%; in assay [3] (at 17.2 µM (top of the series)) it was 3.52%. In assay [2], the Potency result is “inactive”. The Potency in assay [4] and in assay [5] was more than 20.6 µM throughout. For the same molecule, the result in assay [6] was inactive.
As to `Cc1ccnc(NS(=O)(=O)c2ccc(N)cc2)n1`, the figures for the activity change, negative = inhibition in assay [1] (at 17.2 µM (top of the series)) and in assay [3] (at 17.2 µM (top of the series)) were 17.4% and 0.552%, respectively. In assay [2], the Potency result was “inactive”. Also, in assay [7] (at 17.2 µM (top of the series)), the activity, negative = inhibition is -12.6%. For the same molecule, the Potency in assay [4] and in assay [5] was more than 20.6 µM each time. Also, the result in assay [6] was inactive.
Turning to `C[N+]1(CCCCC[N+]2(C)CCCC2)CCCC1`, the activity change, negative = inhibition is 5.75% in assay [1] (at 17.2 µM (top of the series)), 7.2% in assay [1] (at 38 µM (top of the series)), -12.7% in assay [3] (at 17.2 µM (top of the series)) and -8.15% in assay [3] (at 38 µM (top of the series)). Besides, the activity, negative = inhibition is 14.2% in assay [7] (at 17.2 µM (top of the series)) and 0.841% in assay [7] (at 38 µM (top of the series)). The Potency was > 46 µM and > 20.6 µM in assay [4]; > 46 µM and > 20.6 µM in assay [5]. For the same molecule, in assay [6], the outcome was inactive.
As for `O=C(O)c1cc2cc(Cc3cccnc3)ccc2o1`, the values for the activity change, negative = inhibition in assay [1] (at 38 µM (top of the series)) and in assay [3] (at 38 µM (top of the series)) were -4.5% and -0.641%, respectively. Also, the Potency entry in assay [2] is “inactive”. Further, the Potency in assay [4] and in assay [5] was more than 46 µM each time. Also, the outcome in assay [6] was inactive.
As to `O=C(COc1ccc(Cl)cc1)N1CCN(Cc2ccc3c(c2)OCO3)CC1`, the activity change, negative = inhibition was -14.6% in assay [1] (at 17.2 µM (top of the series)) and 15.3% in assay [3] (at 17.2 µM (top of the series)). Further, the Potency in assay [2] was 5010 nM (active). Also, the activity, negative = inhibition in assay [7] (at 17.2 µM (top of the series)) is 1.26%. In assay [6], the result was inactive.
For `CCN1CCC[C@H]1CNC(=O)c1c(OC)ccc(Br)c1OC`, the figures for the activity change, negative = inhibition in assay [1] (at 17.2 µM (top of the series)) and in assay [3] (at 17.2 µM (top of the series)) were -5.77% and -26.9%, respectively. Besides, the Potency result in assay [2] is “inactive”. In addition, the activity, negative = inhibition in assay [7] (at 17.2 µM (top of the series)) was 14.1%. Further, the result in assay [6] was inactive.
Turning to `CCN(CC)C(=O)N1CCN(C)CC1`, the figures for the activity change, negative = inhibition in assay [1] (at 17.2 µM (top of the series)) and in assay [3] (at 17.2 µM (top of the series)) were 1.31% and -7.87%, respectively. In addition, the Potency entry in assay [2] is “inactive”. Moreover, in assay [7] (at 17.2 µM (top of the series)), the activity, negative = inhibition was 3.22%. The Potency in assay [4] and in assay [5] was more than 20.6 µM in each case. In assay [6], the molecule was classed as inactive.
`COc1cc(-c2ccc(=O)[nH]n2)ccc1OC(F)F`: the activity change, negative = inhibition was -8.42% in assay [1] (at 17.2 µM (top of the series)), 17.6% in assay [1] (at 38 µM (top of the series)), -13.5% in assay [3] (at 17.2 µM (top of the series)) and -7.13% in assay [3] (at 38 µM (top of the series)). Further, the Potency was 10 µM (active) and 5.01 µM (active) and 2.51 µM (active) in assay [2]; > 46 µM and > 20.6 µM in assay [4]; > 46 µM and > 20.6 µM in assay [5]. Besides, the activity, negative = inhibition was 0.425% in assay [7] (at 17.2 µM (top of the series)) and -14.4% in assay [7] (at 38 µM (top of the series)). For the same molecule, the result in assay [6] was inactive.

The record behind these values is PubChem BioAssay (NCATS).
